For some of these results: Results with a measured potency or affinity are listed apart. Calls of active or inactive are those of the source. Unless noted, how the calls were made is not given here.
Columns and labels:
[1] = antimalarial activity against Dd2 strain (AID 2302;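 active means growth inhibition above 50% at the single 2 µM test dose, taken to imply half-maximal potency below 2 µM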;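 further: 0% = DMSO untreated growth and 100% = chloroquine plus artemisinin killed control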); settings: P. falciparum Dd2 in RBCs, LDH growth readout, 72 h; at 2 µM; stronger effect = higher value
[2] = HepG2 cytotoxicity, primary screen, cytotoxicity control for P. falciparum antimalarial project, cell-based, ATP luminescence (AID 2303;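 active means inhibition above 50%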;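 further: 0% = DMSO wells and 100% = digitonin-killed cells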); settings: HepG2 viability, 24-48 h, at 10 µM, stronger effect = higher value
[3] = target: L-lactate dehydrogenase (Plasmodium falciparum (isolate CDC / Honduras)) (UniProt Q27743); assay: PfLDH activity inhibition – cell lysate, 3D7 strain, counter-screen for P. falciparum growth inhibition project (AID 2304);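 further: 0% = vehicle and 100% = reference inhibitor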; settings: P. falciparum 3D7 crude extract, LDH APAD/NBT absorbance; at 2 µM; stronger effect = higher value
L-lactate dehydrogenase (Plasmodium falciparum (isolate CDC / Honduras)), sequence (Q27743 whole entry, looked up): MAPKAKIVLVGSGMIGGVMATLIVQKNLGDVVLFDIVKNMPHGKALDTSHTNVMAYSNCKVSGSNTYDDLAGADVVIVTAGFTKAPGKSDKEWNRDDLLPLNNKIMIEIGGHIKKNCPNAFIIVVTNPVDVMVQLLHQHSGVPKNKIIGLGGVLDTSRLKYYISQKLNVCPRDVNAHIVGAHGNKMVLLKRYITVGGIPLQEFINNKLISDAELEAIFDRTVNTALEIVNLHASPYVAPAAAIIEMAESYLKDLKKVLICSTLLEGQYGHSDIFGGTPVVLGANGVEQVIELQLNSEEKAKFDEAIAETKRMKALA

[4] = inhibition of 3D7 malaria parasite growth – strain 3D7 (AID 2306);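 further: 0% = DMSO wells and 100% = chloroquine plus artemisinin control wells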; settings: P. falciparum 3D7 erythrocytic growth, LDH absorbance, 72 h; at 2 µM; stronger effect = higher value
[5] = target: Calcium-dependent protein kinase 1 (Plasmodium falciparum (isolate 3D7)) (UniProt P62344); assay: PfCDPK1 kinase inhibitors, biochemical, TCAMS library (AID 1159585; cut-off not given, nearly all actives have IC50 up to about 0.98 µM;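 further: inhibitors leave more ATP so luminescence rises with inhibition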); settings: recombinant PfCDPK1, Kinase-Glo ATP depletion luminescence
Calcium-dependent protein kinase 1 (Plasmodium falciparum (isolate 3D7)), sequence (P62344 whole entry, looked up): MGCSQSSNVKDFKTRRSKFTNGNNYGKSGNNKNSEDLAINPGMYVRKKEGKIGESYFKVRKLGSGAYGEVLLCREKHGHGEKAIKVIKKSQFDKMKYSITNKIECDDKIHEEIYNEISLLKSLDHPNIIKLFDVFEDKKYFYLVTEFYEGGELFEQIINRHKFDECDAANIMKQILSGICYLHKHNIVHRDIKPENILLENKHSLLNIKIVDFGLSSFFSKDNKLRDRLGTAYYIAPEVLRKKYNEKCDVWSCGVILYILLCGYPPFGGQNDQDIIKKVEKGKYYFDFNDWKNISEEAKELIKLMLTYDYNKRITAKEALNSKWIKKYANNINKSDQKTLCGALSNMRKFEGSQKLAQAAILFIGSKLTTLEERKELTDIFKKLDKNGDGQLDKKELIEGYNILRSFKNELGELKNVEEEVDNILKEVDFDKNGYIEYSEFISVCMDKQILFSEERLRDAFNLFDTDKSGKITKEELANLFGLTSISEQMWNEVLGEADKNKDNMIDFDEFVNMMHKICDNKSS

[6] = target: Plasmodium falciparum protein kinase 6 (PK6, PF3D7_1337100) (UniProt Q8IDW1); assay: PfPK6 kinase inhibitors, biochemical, TCAMS library (AID 1159586); settings: recombinant PfPK6, Kinase-Glo ATP depletion luminescence
Plasmodium falciparum protein kinase 6 (PK6, PF3D7_1337100), sequence (Q8IDW1 1-305): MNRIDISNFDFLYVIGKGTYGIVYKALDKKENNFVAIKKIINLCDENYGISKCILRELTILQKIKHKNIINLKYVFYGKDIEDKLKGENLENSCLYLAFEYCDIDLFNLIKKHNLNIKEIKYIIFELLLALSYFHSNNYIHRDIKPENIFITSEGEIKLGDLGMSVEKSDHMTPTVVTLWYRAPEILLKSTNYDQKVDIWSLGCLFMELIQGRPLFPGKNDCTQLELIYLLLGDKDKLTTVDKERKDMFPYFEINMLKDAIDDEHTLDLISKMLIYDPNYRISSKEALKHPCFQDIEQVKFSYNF

[7] = target: Protein kinase 7 (PK7), Plasmodium falciparum 3D7 (PF3D7_0213400) (UniProt Q7YTF7); assay: inhibition of Plasmodium PK7 catalytic activity – biochemical, TCAMS antimalarial set, Kinase-Glo luminescence (AID 1159587); settings: recombinant PfPK7, Kinase-Glo ATP depletion luminescence
Protein kinase 7 (PK7), Plasmodium falciparum 3D7 (PF3D7_0213400), sequence (Q7YTF7 1-343): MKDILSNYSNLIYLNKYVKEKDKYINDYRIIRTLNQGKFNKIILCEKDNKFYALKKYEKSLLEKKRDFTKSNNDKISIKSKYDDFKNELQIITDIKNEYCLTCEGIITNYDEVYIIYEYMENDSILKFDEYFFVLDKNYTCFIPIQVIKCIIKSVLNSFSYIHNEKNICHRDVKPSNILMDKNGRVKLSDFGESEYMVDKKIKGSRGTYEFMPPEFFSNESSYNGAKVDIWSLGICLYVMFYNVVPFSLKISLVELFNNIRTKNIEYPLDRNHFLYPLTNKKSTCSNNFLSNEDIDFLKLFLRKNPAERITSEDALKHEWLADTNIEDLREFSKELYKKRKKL

[8] = target: Calcium-dependent protein kinase 4 (Plasmodium falciparum (isolate 3D7)) (UniProt Q8IBS5); assay: PfCDPK4 kinase inhibitors, biochemical, TCAMS library (AID 1159588; cut-off not given, nearly all actives have IC50 up to about 0.91 µM); settings: recombinant PfCDPK4, Kinase-Glo ATP depletion luminescence
Calcium-dependent protein kinase 4 (Plasmodium falciparum (isolate 3D7)), sequence (Q8IBS5 whole entry, looked up): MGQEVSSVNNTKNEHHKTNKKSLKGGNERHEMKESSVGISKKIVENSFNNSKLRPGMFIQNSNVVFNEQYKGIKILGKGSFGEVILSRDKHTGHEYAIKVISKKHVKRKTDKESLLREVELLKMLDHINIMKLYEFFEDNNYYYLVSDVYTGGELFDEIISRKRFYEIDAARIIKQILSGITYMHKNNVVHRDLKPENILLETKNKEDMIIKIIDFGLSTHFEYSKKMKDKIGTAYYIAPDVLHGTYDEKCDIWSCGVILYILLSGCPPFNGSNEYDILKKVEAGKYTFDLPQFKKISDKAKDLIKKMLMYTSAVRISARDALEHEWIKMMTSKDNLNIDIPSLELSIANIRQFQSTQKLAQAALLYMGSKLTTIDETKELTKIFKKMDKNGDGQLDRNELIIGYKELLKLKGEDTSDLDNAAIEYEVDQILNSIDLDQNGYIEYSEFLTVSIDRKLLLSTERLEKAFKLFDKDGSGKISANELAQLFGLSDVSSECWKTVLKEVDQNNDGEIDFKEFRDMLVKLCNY

COc1ccc(-c2ccccc2OCCCNc2nc(NCCc3ccc(O)cc3)nc(N3CCNCC3)n2)cc1
active: growth inhibition [4] 99%
inactive: growth inhibition [1] 3% | inhibition [2] 36% | inhibition [3] -1% | outcome [5] | outcome [6] | outcome [7] | outcome [8]

CC(C)C(C(=O)n1ncc2c3c(N)nc(N)nc3ccc21)C(C)C
active: inhibition [2] 67% | growth inhibition [4] 98%
inactive: growth inhibition [1] 8% | inhibition [3] -8% | outcome [5] | outcome [6] | outcome [7] | outcome [8]

Cc1cccc2[nH]c(-c3cccc(-c4cccc(CNCc5ccc(S(C)(=O)=O)cc5)c4)c3)nc12
active: growth inhibition [1] 66% | growth inhibition [4] 100%
inactive: inhibition [2] 13% | inhibition [3] 0% | outcome [5] | outcome [6] | outcome [7] | outcome [8]

CC(C)(C)c1nn(-c2ccc(Cl)cc2)c2[nH]c(=O)c(CNCc3cccs3)cc12
inactive: inhibition [2] 5% | inhibition [3] 3% | outcome [5] | outcome [6] | outcome [7] | outcome [8]
active: growth inhibition [1] 77% | growth inhibition [4] 102%

NC1=Nc2ccc(Cl)cc2C1(O)c1ccccc1 (stereo not drawn)
inactive: inhibition [2] -3% | inhibition [3] -3% | outcome [5] | outcome [6] | outcome [7] | outcome [8]
active: growth inhibition [1] 51% | growth inhibition [4] 100%

O=C1C(c2ccccc2)=C(Nc2ccc(OC(F)(F)F)cc2)c2ccccc21
active: growth inhibition [1] 96% | growth inhibition [4] 96%
inactive: inhibition [2] 18% | inhibition [3] 1% | outcome [5] | outcome [6] | outcome [7] | outcome [8]

CC(C)CCN=C(N)Nc1ccc(OCCCCCOc2ccc(NC(N)=NCCC(C)C)cc2)cc1
active: growth inhibition [1] 67% | growth inhibition [4] 85%
inactive: inhibition [2] 14% | inhibition [3] 6% | outcome [5] | outcome [6] | outcome [7] | outcome [8]

CCOc1cc(Cc2cnc(N)nc2N)cc(OCC)c1-n1cccc1
active: growth inhibition [4] 98%
inactive: growth inhibition [1] -1% | inhibition [2] -1% | inhibition [3] -2% | outcome [5] | outcome [6] | outcome [7] | outcome [8]

COc1ccc(-c2cc(-c3nc4ccc(C(=O)N5CCOCC5)cc4[nH]3)c(=O)n(C)c2)cc1OC
active: growth inhibition [1] 95% | growth inhibition [4] 93%
inactive: inhibition [2] 6% | inhibition [3] 4% | outcome [5] | outcome [6] | outcome [7] | outcome [8]

COc1cc(C)nc2ccc(NC(=O)Nc3ccc([N+](=O)[O-])cc3C)cc12
inactive: inhibition [2] 10% | inhibition [3] -5% | outcome [5] | outcome [6] | outcome [7] | outcome [8]
active: growth inhibition [1] 52% | growth inhibition [4] 90%

COc1ccc2nccc([C@@H](O)CN3CCC(NC(=O)C(c4cc5ccccc5o4)N4CCN(c5ccccc5OC)CC4)CC3)c2c1 (stereo partly drawn)
inactive: inhibition [2] 14% | inhibition [3] -5% | outcome [5] | outcome [6] | outcome [7] | outcome [8]
active: growth inhibition [1] 83% | growth inhibition [4] 99%

CCSc1nnc(C2CCCN(CC(=O)Nc3cc(C(F)(F)F)ccc3Cl)C2)n1CC (stereo not drawn)
inactive: inhibition [2] 0% | inhibition [3] 5% | outcome [5] | outcome [6] | outcome [7] | outcome [8]
active: growth inhibition [1] 96% | growth inhibition [4] 99%

O=C(CCCC(=O)Nc1ccc(C2=NCCN2)cc1)Nc1ccc(C2=NCCN2)cc1
active: growth inhibition [1] 81% | growth inhibition [4] 91%
inactive: inhibition [2] 3% | inhibition [3] 2% | outcome [5] | outcome [6] | outcome [7] | outcome [8]

COc1ccc(-c2cc(C(=O)N3CCc4ccccc43)c3ccccc3n2)cc1OC
inactive: growth inhibition [1] 48% | inhibition [2] 5% | inhibition [3] 3% | outcome [5] | outcome [6] | outcome [7] | outcome [8]
active: growth inhibition [4] 85%

Cc1cc(N(C)C)nc(Nc2ccc(NC(=O)CCc3ccccc3)cc2)n1
active: growth inhibition [1] 84% | growth inhibition [4] 100%
inactive: inhibition [2] 20% | inhibition [3] 1% | outcome [5] | outcome [6] | outcome [7] | outcome [8]

O=C(n1c(-c2cc3ccccc3n2C(=O)C(F)(F)F)cc2ccccc21)C(F)(F)F
inactive: inhibition [2] 30% | inhibition [3] 5% | outcome [5] | outcome [6] | outcome [7] | outcome [8]
active: growth inhibition [1] 80% | growth inhibition [4] 94%

Cn1c2c(c3ccccc31)CN(CCC1(c3ccc(Cl)c(Cl)c3)CN(C(=O)c3ccccc3)CCO1)CC2 (stereo not drawn)
inactive: inhibition [2] 10% | inhibition [3] 3% | outcome [5] | outcome [6] | outcome [7] | outcome [8]
active: growth inhibition [1] 88% | growth inhibition [4] 97%

CC(=O)Oc1cc(C)ccc1C1CCN(CCCCNC(=O)c2ccc(NC(=O)c3ccc(Cl)cc3)cc2)CC1
inactive: inhibition [2] 12% | inhibition [3] -5% | outcome [5] | outcome [6] | outcome [7] | outcome [8]
active: growth inhibition [1] 57% | growth inhibition [4] 100%

CN(Cc1cccc(F)c1)C1CCN(c2cc(NC(=O)c3ccc(F)cc3)ccn2)CC1
inactive: growth inhibition [1] 36% | inhibition [2] -3% | inhibition [3] 3% | outcome [5] | outcome [6] | outcome [7] | outcome [8]
active: growth inhibition [4] 95%

O=C(Nc1cc(C(F)(F)F)cc(C(F)(F)F)c1)N1CCC(CCN2CCC(c3c[nH]c4ccccc34)CC2)CC1
inactive: growth inhibition [1] 16% | inhibition [2] 17% | inhibition [3] 6% | outcome [5] | outcome [6] | outcome [7] | outcome [8]
active: growth inhibition [4] 91%

CCCCC(N)COc1cccc2c(-c3ccncc3)c(-c3cccc(NC(=O)Nc4ccccc4)c3)nn12 (stereo not drawn)
inactive: inhibition [2] 13% | inhibition [3] 0% | outcome [5] | outcome [6] | outcome [7] | outcome [8]
active: growth inhibition [1] 82% | growth inhibition [4] 102%

CN(C)c1ccnc2ccc(NC(=O)Nc3ccnc4ccccc34)cc12
inactive: inhibition [2] 15% | inhibition [3] 3% | outcome [5] | outcome [6] | outcome [7] | outcome [8]
active: growth inhibition [1] 99% | growth inhibition [4] 100%

Cc1cccc(CNc2nc(C)cc(N[C@@H](CC(C)C)C(=O)NCc3cccc(F)c3)n2)c1
inactive: growth inhibition [1] 32% | inhibition [2] 13% | inhibition [3] -3% | outcome [5] | outcome [6] | outcome [7] | outcome [8]
active: growth inhibition [4] 91%

CC(C)c1cc2c(ccc3nc(N)nc(N)c32)[nH]1
inactive: growth inhibition [1] 4% | inhibition [2] 49% | inhibition [3] 2% | outcome [5] | outcome [6] | outcome [7] | outcome [8]
active: growth inhibition [4] 93%

CC(C)(C)COc1ccc2c(N)n[nH]c2c1
inactive: growth inhibition [1] 8% | inhibition [2] 31% | inhibition [3] 4% | outcome [5] | outcome [6] | outcome [7] | outcome [8]
active: growth inhibition [4] 90%

CN(C)CCCOc1cccc(NC(=O)Nc2ccc(-c3ccccc3)cc2)c1
inactive: growth inhibition [1] 14% | inhibition [2] 9% | inhibition [3] -8% | outcome [5] | outcome [6] | outcome [7] | outcome [8]
active: growth inhibition [4] 91%

CCOC(=O)c1cccc(NC(=O)Nc2cc(C)nc3ccccc23)c1
inactive: inhibition [2] 14% | inhibition [3] 0% | outcome [5] | outcome [6] | outcome [7] | outcome [8]
active: growth inhibition [1] 90% | growth inhibition [4] 100%

CN(C(=O)c1ccc(Br)cc1)c1ccccc1[N+](=O)[O-]
active: growth inhibition [4] 96%
inactive: growth inhibition [1] 0% | inhibition [2] 3% | inhibition [3] 2% | outcome [5] | outcome [6] | outcome [7] | outcome [8]

CCOc1ccc(CCCON2C(N)=NC(N)=NC2(C)C)cc1
inactive: inhibition [3] 0% | outcome [5] | outcome [6] | outcome [7] | outcome [8]
active: growth inhibition [1] 93% | inhibition [2] 65% | growth inhibition [4] 93%

Cc1cccc(/C=C/C(=O)NC2CCC(N3CCC(c4ccccc4C)CC3)CC2)c1 (stereo not drawn)
active: inhibition [2] 67% | growth inhibition [4] 92%
inactive: growth inhibition [1] 20% | inhibition [3] -3% | outcome [5] | outcome [6] | outcome [7] | outcome [8]

Nc1nc(N)c2c(CCc3ccc4ccccc4c3)cccc2n1
inactive: growth inhibition [1] 6% | inhibition [3] -2% | outcome [5] | outcome [6] | outcome [7] | outcome [8]
active: inhibition [2] 56% | growth inhibition [4] 102%

COc1ccc(NC(=O)Nc2cccc(-c3cccc(-c4nc5ccccc5[nH]4)c3)c2)cc1
active: growth inhibition [4] 101%
inactive: growth inhibition [1] 41% | inhibition [2] 41% | inhibition [3] 3% | outcome [5] | outcome [6] | outcome [7] | outcome [8]

COc1ccc2nccc([C@@H](O)CN3CCC(NCCOc4c(C)cccc4F)CC3)c2c1
inactive: inhibition [2] 4% | inhibition [3] -5% | outcome [5] | outcome [6] | outcome [7] | outcome [8]
active: growth inhibition [1] 95% | growth inhibition [4] 100%

O=C(Nc1ccc(C(F)(F)F)cc1)c1cc(Br)cnc1NCCCn1ccnc1
active: growth inhibition [1] 98% | growth inhibition [4] 99%
inactive: inhibition [2] 32% | inhibition [3] 2% | outcome [5] | outcome [6] | outcome [7] | outcome [8]

CC(C)c1cccc(OCC2CCN(c3ncc(C(=O)NC4CC4)cc3Cl)CC2)c1
active: growth inhibition [1] 95% | growth inhibition [4] 94%
inactive: inhibition [2] 9% | inhibition [3] -1% | outcome [5] | outcome [6] | outcome [7] | outcome [8]

O=C(Cc1ccccc1)NC(Nc1ccc([N+](=O)[O-])cc1)C(Cl)(Cl)Cl (stereo not drawn)
active: growth inhibition [1] 100% | growth inhibition [4] 99%
inactive: inhibition [2] 21% | inhibition [3] 1% | outcome [5] | outcome [6] | outcome [7] | outcome [8]

O=S1C(Cl)=C(c2ccc(Cl)cc2)c2ccc(Cl)cc21 (stereo not drawn)
active: growth inhibition [1] 99% | growth inhibition [4] 91%
inactive: inhibition [2] 33% | inhibition [3] 1% | outcome [5] | outcome [6] | outcome [7] | outcome [8]

OCCc1ccc(Nc2nccc(-c3nnc4ccccn34)n2)cc1
inactive: growth inhibition [1] 46% | inhibition [3] 6% | outcome [5] | outcome [6] | outcome [7] | outcome [8]
active: inhibition [2] 63% | growth inhibition [4] 93%

COc1ccc(CCCCN2C(=O)C(c3ccccc3)(c3ccccc3)N=C2N)cc1
active: growth inhibition [1] 95% | growth inhibition [4] 97%
inactive: inhibition [2] 40% | inhibition [3] -2% | outcome [5] | outcome [6] | outcome [7] | outcome [8]

O=C(Nc1cccnc1)c1cc(-c2cccnc2)nc2ccc(Cl)cc12
active: growth inhibition [1] 50% | growth inhibition [4] 97%
inactive: inhibition [2] 45% | inhibition [3] -6% | outcome [5] | outcome [6] | outcome [7] | outcome [8]

CCSc1nc2sc3c(c2c(=O)n1-c1ccccc1)CCN(C)C3
inactive: inhibition [2] 16% | inhibition [3] -3% | outcome [5] | outcome [6] | outcome [7] | outcome [8]
active: growth inhibition [1] 71% | growth inhibition [4] 83%

Source: PubChem BioAssay
